The text below walks through data of the supplement of paper PMC13380429.

For assay [1], the system named is Vero E6 infected with SARS-CoV-2. As to the kind of experiment: morphology score (similarity to uninfected cells); higher = more like uninfected cells. To be noted: 24 h.
For assay [2] the test system is unchanged. The experiment in a line: SARS-CoV-2 infection rate relative to infected DMSO; higher = more infection, active = 60 or less. The following applies: 24 h.

With `CCOC(=O)C1=C(C)NC(C)=C(C(=O)OC)[C@@H]1c1cccc([N+](=O)[O-])c1` (racemic) [nitrendipine] (10 µM), the morphology score in assay [1] is -0.062. In assay [2], the SARS-CoV-2 infection rate is 112% (inactive).
For the molecule `C[C@H]1c2cccc(O)c2C(=O)C2=C(O)[C@]3(O)C(=O)C(C(N)=O)=C(O)[C@@H](N(C)C)[C@@H]3[C@@H](O)[C@@H]21` [doxycycline] (10 µM), in assay [1], the morphology score worked out at 0.0783. In addition, the SARS-CoV-2 infection rate in assay [2] was 97% (inactive).
As to `c1coc(CNc2ncnc3[nH]cnc23)c1` [kinetin] (10 µM), the morphology score in assay [1] came to 0.0735. In addition, in assay [2], the SARS-CoV-2 infection rate is 104% (inactive).
Molecule `COc1ccc(C(=O)N2CCCc3cc(C4=NNC(=O)SC4C)ccc32)cc1OC` (stereo not given) (0.833333 µM) gave a morphology score in assay [1] of -0.177. Also, the SARS-CoV-2 infection rate in assay [2] was 109% (inactive).
For `Nc1ncnc2c1ncn2[C@@H]1O[C@@H]2COP(=O)(O)O[C@H]2[C@H]1O` [cyclic-AMP] (10 µM), the morphology score in assay [1] worked out at 0.255. Further, the SARS-CoV-2 infection rate in assay [2] was 86.5% (inactive).
On the same counts, the results for `CC(C)(CO)CCCCCCC(C)(C)CO` [gemcadiol] (10 µM) are 0.124 and 98.5% (inactive).
On the same counts, the results for `Cc1cc2nc3c(=O)[nH]c(=O)nc-3n(C[C@H](O)[C@H](O)[C@H](O)COP(=O)(O)O)c2cc1C` [riboflavin-5-phosphate-sodium] (10 µM) are 0.173 and 102% (inactive).
As to `CC[C@@](C)(Nc1ccnc(-c2c[nH]c3ncccc23)n1)C(=O)NCC(F)(F)F` [decernotinib] (10 µM), the morphology score in assay [1] worked out at 0.178. Further, in assay [2], the SARS-CoV-2 infection rate was 108% (inactive).
In turn, `CC(C)NCC(O)COc1cccc2ccccc12` (stereo not given) [propranolol] (10 µM) yielded a morphology score in assay [1] of 0.148. Besides, the SARS-CoV-2 infection rate in assay [2] was 103% (inactive).
In assay [1], `CN1CCC(=C2c3ccccc3C=Cc3ccccc32)CC1` [cyproheptadine] (0.833333 µM) had a morphology score of 0.0226. The SARS-CoV-2 infection rate in assay [2] is 102% (inactive).
In assay [1], `O=c1c(-c2ccc(O)cc2)coc2c([C@@H]3O[C@H](CO)[C@@H](O)[C@H](O)[C@H]3O)c(O)ccc12` [puerarin] (10 µM) registered a morphology score of 0.0648. In addition, the SARS-CoV-2 infection rate in assay [2] was 98.5% (inactive).
`COc1cc(N2CCN(C)CC2)ccc1Nc1nccc(-c2cn(C)c3cnccc23)n1` (0.833333 µM) displayed a morphology score in assay [1] of 0.377. The SARS-CoV-2 infection rate in assay [2] is 100% (inactive).
Turning to `CCOC(=O)c1ccc(N2NC(=O)/C(=C/c3ccc([N+](=O)[O-])o3)C2=O)cc1` (10 µM), the morphology score in assay [1] was determined as 0.149. Besides, in assay [2], the SARS-CoV-2 infection rate was 85% (inactive).
In turn, `COc1cc2c3cc1Oc1cc(ccc1O)C[C@@H]1c4c(cc(OC)c(O)c4Oc4ccc(cc4)C[C@@H]3N(C)CC2)CC[N+]1(C)C` [tubocurarine] (10 µM) yielded a morphology score in assay [1] of -0.0274. Further, the SARS-CoV-2 infection rate in assay [2] is 110% (inactive).
On the same counts, the results for `O=C(C[C@H]1CC(c2ccc(F)cc2F)=NO1)N1CCOCC1` (racemic) (10 µM) are 0.00815 and 103% (inactive).
With `Cc1c(N(C)CS(=O)(=O)O)c(=O)n(-c2ccccc2)n1C` [metamizole] (10 µM), the morphology score in assay [1] was determined as 0.141. Further, the SARS-CoV-2 infection rate in assay [2] was 93.5% (inactive).
The molecule `Cc1cc(C)c2c(c1)[C@@H](N(Cc1cc(C(F)(F)F)cc(C(F)(F)F)c1)c1nnn(C)n1)CCCN2C[C@H]1CC[C@H](C(=O)O)CC1` [evacetrapib] (10 µM) registered a morphology score in assay [1] of 0.0498. Besides, in assay [2], the SARS-CoV-2 infection rate was 97% (inactive).
With `O=C1N=C2SCCN2C(=O)C1Cc1ccc(Cl)cc1` (stereo not given) [nuclomedone] (10 µM), the morphology score in assay [1] was 0.238. In addition, the SARS-CoV-2 infection rate in assay [2] was 99% (inactive).
In the same order, the values of `NCCc1c[nH]c2ccc(C(N)=O)cc12` [5-carboxamidotryptamine] (10 µM) are 0.0259 and 103% (inactive).
On the same counts, the results for `Cc1ccccc1C(OCCN(C)C)c1ccccc1` (stereo not given) [orphenadrine] (10 µM) are 0.316 and 87% (inactive).
`Cc1cc(O)cc(C)c1Cl` [chloroxylenol] (10 µM): in assay [1], the morphology score is 0.0293. Further, the SARS-CoV-2 infection rate in assay [2] was 99% (inactive).
On the same counts, the results for `CCN1C[C@]2(COC(=O)c3ccccc3N3C(=O)C[C@H](C)C3=O)CC[C@H](OC)[C@@]34[C@@H]5C[C@H]6[C@H](OC)[C@@H]5[C@](O)(C[C@@H]6OC)[C@](O)([C@@H](OC)[C@H]23)[C@@H]14` [methyllycaconitine] (10 µM) are 0.00671 and 110% (inactive).
`Cn1cc(C(=O)OCC2CCN(CCNS(C)(=O)=O)CC2)c2ccccc21` (10 µM) had a morphology score in assay [1] of 0.228. For the same molecule, the SARS-CoV-2 infection rate in assay [2] was 96% (inactive).
`COc1ccc(CCC(=O)c2c(O)cc(O[C@@H]3O[C@H](CO)[C@@H](O)[C@H](O)[C@H]3O[C@@H]3O[C@@H](C)[C@H](O)[C@@H](O)[C@H]3O)cc2O)cc1O` [Neohesperidin dihydrochalcone (Nhdc)] (10 µM) came in with a morphology score in assay [1] of 0.0549. Further, the SARS-CoV-2 infection rate in assay [2] is 99.5% (inactive).
In assay [1], `N[C@@H]1c2cccnc2[C@H](OC(=O)N2CCC(n3c(=O)[nH]c4ncccc43)CC2)CC[C@H]1c1cccc(F)c1F` [rimegepant] (10 µM) yielded a morphology score of 0.177. Also, the SARS-CoV-2 infection rate in assay [2] was 96.5% (inactive).
In turn, `Cn1c(C#N)ccc1-c1ccc2c(c1)C(C)(C)OC(=S)N2` [tanaproget] (10 µM) gave a morphology score in assay [1] of 0.0429. Moreover, in assay [2], the SARS-CoV-2 infection rate was 102% (inactive).
On the same counts, the results for `CN(C)CCC=C1c2ccccc2CCc2ccccc21` [amitriptyline] (10 µM) are 0.0472 and 100% (inactive).
In the same order, the values of `Cc1cccc(-c2[nH]c(C(C)(C)C)nc2-c2ccc3nccnc3c2)n1` (10 µM) are -0.0319 and 100% (inactive).
In the same order, the values of `CC(=O)NCCc1c[nH]c2ccccc12` [N-acetyltryptamine] (10 µM) are 0.0383 and 94.5% (inactive).
Take `CC(C)(C)c1cc(C=C(C#N)C#N)cc(Br)c1O` (10 µM): in assay [1], the morphology score was 0.14. Also, the SARS-CoV-2 infection rate in assay [2] is 108% (inactive).
In the same order, the values of `CCOP(=S)(OCC)Oc1nc(Cl)c(Cl)cc1Cl` [chlorpyrifos] (10 µM) are -0.24 and 112% (inactive).
In the same order, the values of `C[N+](C)(C)[C@@H](Cc1c[nH]c(=S)[nH]1)C(=O)O` [L-ergothioneine] (10 µM) are 0.0598 and 99% (inactive).
In the same order, the values of `CN(C)CCOC(=O)C(c1ccccc1)C1(O)CCCC1` (stereo not given) [cyclopentolate] (10 µM) are 0.178 and 93% (inactive).
Take `CN(C)c1cccc(Oc2cnc(Nc3cccc(O)c3)nc2)c1` (10 µM): the morphology score in assay [1] was 0.0803. Besides, in assay [2], the SARS-CoV-2 infection rate is 109% (inactive).
In assay [1], `CC(Cc1cccc(C(F)(F)F)c1)NCCOC(=O)c1ccccc1` (stereo not given) [benfluorex] (10 µM) had a morphology score of 0.0298. The SARS-CoV-2 infection rate in assay [2] was 104% (inactive).
On the same counts, the results for `CCOC(=O)c1ccc(N)cc1` [benzocaine] (10 µM) are -0.0142 and 112% (inactive).
In assay [1], `Cn1c(COP(=O)(NCCBr)NCCBr)cnc1[N+](=O)[O-]` (10 µM) gave a morphology score of 0.0413. Also, the SARS-CoV-2 infection rate in assay [2] is 106% (inactive).
In the same order, the values of `CS(=O)(=O)c1ccc(Cn2c3c(c4cc(F)cc(F)c42)CCCC3CC(=O)O)cc1` (stereo not given) (10 µM) are 0.144 and 90% (inactive).
On the same counts, the results for `Nc1nc(CC(=O)Nc2ccc(CCNC[C@H](O)c3ccccc3)cc2)cs1` [mirabegron] (10 µM) are -0.0704 and 102% (inactive).
The molecule `CC(C)C[C@H](NC(=O)[C@H](Cc1ccccc1)NC(=O)c1cnccn1)B(O)O` [bortezomib] (10 µM) had a morphology score in assay [1] of -0.0961. Further, the SARS-CoV-2 infection rate in assay [2] is 96.5% (inactive).
The molecule `COc1cc(/C=C/C(=O)CC(=O)/C=C/c2ccc(O)c(OC)c2)ccc1O` [curcumin] (10 µM) gave a morphology score in assay [1] of 0.548. Also, the SARS-CoV-2 infection rate in assay [2] is 61.5% (inactive).
On the same counts, the results for `CC1(C)S[C@@H]2[C@H](N3C(=O)[C@@H](c4ccccc4)NC3(C)C)C(=O)N2[C@H]1C(=O)O` [hetacillin] (10 µM) are 0.138 and 96.5% (inactive).
In turn, `Cc1cnc(Nc2ccc(N3CCN(C)CC3)cc2)nc1Nc1cccc(S(=O)(=O)NC(C)(C)C)c1` (0.833333 µM) yielded a morphology score in assay [1] of 0.106. Further, the SARS-CoV-2 infection rate in assay [2] is 122% (inactive).
On the same counts, the results for `O=C(O)CCn1c2c(c3ccccc31)C[C@H](NS(=O)(=O)c1ccc(F)cc1)CC2` [ramatroban] (10 µM) are -0.0055 and 102% (inactive).
Consider `CCOC(=O)C1=C(C)NC(C)=C(C(=O)OCC)C1c1ccccc1/C=C/C(=O)OC(C)(C)C` [lacidipine] (10 µM), for which the morphology score in assay [1] was found to be 0.101. For the same molecule, the SARS-CoV-2 infection rate in assay [2] is 106% (inactive).
On the same counts, the results for `c1ccc2nc(C3=NCCN3)cnc2c1` (10 µM) are 0.177 and 93% (inactive).
On the same counts, the results for `CCCCCCCCCCCCCCSCC(=O)O` [tetradecylthioacetic-acid] (10 µM) are -0.0649 and 112% (inactive).
In the same order, the values of `CCN(CC)C(C)C(=O)c1ccccc1` (stereo not given) [amfepramone] (10 µM) are 0.016 and 116% (inactive).
Take `COc1cccc(Nc2ncnn3ccc(CN4CC[C@@H](N)[C@H](O)C4)c23)c1` (0.833333 µM): in assay [1], the morphology score was -0.24. For the same molecule, in assay [2], the SARS-CoV-2 infection rate was 112% (inactive).
Take `CC1=C(C(=O)O)N2C(=O)[C@@H](NC(=O)[C@H](N)C3=CCC=CC3)[C@H]2SC1` [cephradine] (10 µM): the morphology score in assay [1] stood at 0.0689. Further, the SARS-CoV-2 infection rate in assay [2] is 106% (inactive).
Regarding `CC(C)COc1ccc(CNC(=O)N(Cc2ccc(F)cc2)C2CCN(C)CC2)cc1` [pimavanserin] (10 µM), in assay [1], the morphology score amounted to 0.709. For the same molecule, in assay [2], the SARS-CoV-2 infection rate was 23% (active).
On the same counts, the results for `O=C1C[C@@H](c2ccc(O)cc2)Oc2cc(O)ccc21` (10 µM) are 0.025 and 110% (inactive).
As for `COc1ccc(C(C)(C)C)cc1CN[C@H]1C2CCN(CC2)[C@H]1C(c1ccccc1)c1ccccc1` [maropitant] (0.833333 µM), the morphology score in assay [1] is 0.103. For the same molecule, the SARS-CoV-2 infection rate in assay [2] is 104% (inactive).
On the same counts, the results for `CCN[C@@H](C)Cc1cccc(C(F)(F)F)c1` [dexfenfluramine] (10 µM) are -0.224 and 112% (inactive).
In assay [1], `CC(C)NC[C@@H](C(=O)N1CCN(c2ncnc3c2[C@H](C)C[C@H]3O)CC1)c1ccc(Cl)cc1` (10 µM) had a morphology score of 0.0963. Further, the SARS-CoV-2 infection rate in assay [2] was 96% (inactive).
On the same counts, the results for `Nc1cc(C(F)(F)F)c(-c2nc(N3CCOCC3)nc(N3CCOCC3)n2)cn1` (10 µM) are 0.0308 and 114% (inactive).
In the same order, the values of `CCN(CC)CCOCCOC(=O)C1(c2ccccc2)CCCC1` [carbetapentane] (10 µM) are 0.363 and 83% (inactive).
On the same counts, the results for `Cc1cnc(-c2cc(N3CCN(C(=O)CCS(C)(=O)=O)CC3)ncc2Cl)c(C)c1` (10 µM) are 0.241 and 105% (inactive).
Take `O=c1c(O)c(-c2ccc(O)c(O)c2)oc2cc(O)cc(O)c12` [quercetin] (10 µM): the morphology score in assay [1] came to 0.0809. Moreover, the SARS-CoV-2 infection rate in assay [2] was 102% (inactive).
In the same order, the values of `Cn1cc(C2=C(c3ccc(Cl)cc3Cl)C(=O)NC2=O)c2ccccc21` (10 µM) are 0.00458 and 102% (inactive).
